Consider eight sequences from paper PMC7862700, “An all-to-all approach to the identification of sequence-specific readers for epigenetic DNA modifications on cytosine”.

Common to all, as to assay: DAPPL (digital affinity profiling via proximity ligation, sequencing); 10 mM Tris-HCl pH 7.5, 50 mM NaCl, 1 mM DTT, 4% glycerol, room temperature, 30 min; GST-TFs on glutathione beads, 16-mer random dsDNA library, 0.1% formaldehyde crosslink after washing; high values mean tight binding
For one experiment, the target named is T1, FEV (Homo sapiens, UniProt Q99581 1-238).
T1 sequence: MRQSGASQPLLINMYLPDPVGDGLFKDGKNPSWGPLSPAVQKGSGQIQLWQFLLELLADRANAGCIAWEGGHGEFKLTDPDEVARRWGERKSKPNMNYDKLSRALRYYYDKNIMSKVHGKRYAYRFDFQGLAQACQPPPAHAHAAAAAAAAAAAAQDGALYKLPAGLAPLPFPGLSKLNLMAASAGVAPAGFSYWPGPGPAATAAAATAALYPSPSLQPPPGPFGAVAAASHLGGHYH
Conditions: protein: recombinant; tags: N-terminal GST; dsDNA, one strand shown. Summed up: (§1)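 Yeast served to express human transcription factors as GST fusions, which were then captured on glutathione beads and labelled with DNA barcodes. Pooled with a tag-only sample, they were incubated with 200 nmole of a 16-mer random double-stranded DNA library for 30 min at room temperature in Tris/NaCl/DTT/glycerol buffer, washed, crosslinked with 0.1% formaldehyde, ligated by proximity, amplified by PCR and sequenced. Dividing each hexamer's read frequency for a factor by its frequency for the tag-only sample gives the binding signal.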

For the next experiment, the target named is ETV5 (Homo sapiens, UniProt P41161 1-510). Particulars: protein: recombinant; tags: N-terminal GST; dsDNA, one strand shown. Summed up:
as §1

Another experiment deals with HSF1 (Homo sapiens, UniProt Q00613 1-529). Particulars: protein: recombinant; tags: N-terminal GST; chain copies: 3; dsDNA, one strand shown. In outline: as §1
A further experiment addresses T2, SPIC (Homo sapiens, UniProt Q8N5J4 1-248).
T2 sequence: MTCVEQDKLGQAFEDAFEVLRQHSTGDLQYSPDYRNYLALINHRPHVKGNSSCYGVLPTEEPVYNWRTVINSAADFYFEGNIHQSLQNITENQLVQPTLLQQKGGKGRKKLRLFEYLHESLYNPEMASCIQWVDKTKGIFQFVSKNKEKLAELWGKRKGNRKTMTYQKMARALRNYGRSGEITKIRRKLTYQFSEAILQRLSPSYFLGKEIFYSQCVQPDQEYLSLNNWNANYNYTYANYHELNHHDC
Particulars: protein: recombinant; tags: N-terminal GST; dsDNA, one strand shown. In outline:
as §1

Another experiment deals with ELF4 (Homo sapiens, UniProt Q99607 1-663). Conditions: protein: recombinant; tags: N-terminal GST; dsDNA, one strand shown. Summed up:
as §1

The next experiment concerns the target T3, ELK4 (Homo sapiens, UniProt P28324-2 1-405).
T3 sequence: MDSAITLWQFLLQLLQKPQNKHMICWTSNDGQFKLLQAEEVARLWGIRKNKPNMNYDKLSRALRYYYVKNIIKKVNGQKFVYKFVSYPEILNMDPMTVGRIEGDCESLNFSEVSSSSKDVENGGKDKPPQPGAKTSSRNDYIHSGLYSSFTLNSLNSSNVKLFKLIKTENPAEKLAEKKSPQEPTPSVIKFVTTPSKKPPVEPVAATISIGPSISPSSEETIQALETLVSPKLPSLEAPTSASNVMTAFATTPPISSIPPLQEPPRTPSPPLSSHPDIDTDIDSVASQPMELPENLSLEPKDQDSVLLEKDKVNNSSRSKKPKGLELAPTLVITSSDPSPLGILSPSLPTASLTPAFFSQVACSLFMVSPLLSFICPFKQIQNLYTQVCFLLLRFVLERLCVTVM
Conditions: protein: recombinant; tags: N-terminal GST; dsDNA, one strand shown. Summed up: as §1

For a further experiment, the target named is T4, ETV2 (Homo sapiens, UniProt O00321 1-342).
T4 sequence: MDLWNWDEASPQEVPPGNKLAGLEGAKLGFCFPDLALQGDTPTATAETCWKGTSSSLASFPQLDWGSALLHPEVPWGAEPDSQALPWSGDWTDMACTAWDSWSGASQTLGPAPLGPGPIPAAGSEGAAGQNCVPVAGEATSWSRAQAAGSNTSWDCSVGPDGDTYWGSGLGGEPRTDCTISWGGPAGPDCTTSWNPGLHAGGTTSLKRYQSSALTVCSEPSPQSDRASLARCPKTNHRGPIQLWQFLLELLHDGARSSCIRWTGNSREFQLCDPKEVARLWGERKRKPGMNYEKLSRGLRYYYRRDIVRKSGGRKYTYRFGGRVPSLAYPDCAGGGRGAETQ
Particulars: protein: recombinant; tags: N-terminal GST; dsDNA, one strand shown. In outline:
as §1

For another experiment, the target named is T5, ELF3 (Homo sapiens, UniProt P78545 1-371).
T5 sequence: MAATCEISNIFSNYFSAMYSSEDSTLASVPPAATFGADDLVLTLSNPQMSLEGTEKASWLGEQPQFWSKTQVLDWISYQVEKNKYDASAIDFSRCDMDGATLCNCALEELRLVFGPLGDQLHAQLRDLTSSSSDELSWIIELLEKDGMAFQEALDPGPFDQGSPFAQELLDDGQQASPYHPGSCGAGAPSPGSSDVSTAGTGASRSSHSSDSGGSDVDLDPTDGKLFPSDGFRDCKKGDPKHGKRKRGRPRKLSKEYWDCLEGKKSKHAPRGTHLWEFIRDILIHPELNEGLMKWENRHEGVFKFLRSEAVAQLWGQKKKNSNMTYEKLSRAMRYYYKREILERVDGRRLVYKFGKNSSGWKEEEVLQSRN
Conditions: protein: recombinant; tags: N-terminal GST; dsDNA, one strand shown. In outline:
as §1

For another experiment, the target named is CRX (Homo sapiens, UniProt O43186 1-299). Particulars: protein: recombinant; tags: N-terminal GST; dsDNA, one strand shown. In outline:
as §1

The target in the next experiment is ETV1 (Homo sapiens, UniProt P50549 1-477). Conditions: protein: recombinant; tags: N-terminal GST; dsDNA, one strand shown. Summed up:
as §1

Chain of ETV5 (P41161 whole entry): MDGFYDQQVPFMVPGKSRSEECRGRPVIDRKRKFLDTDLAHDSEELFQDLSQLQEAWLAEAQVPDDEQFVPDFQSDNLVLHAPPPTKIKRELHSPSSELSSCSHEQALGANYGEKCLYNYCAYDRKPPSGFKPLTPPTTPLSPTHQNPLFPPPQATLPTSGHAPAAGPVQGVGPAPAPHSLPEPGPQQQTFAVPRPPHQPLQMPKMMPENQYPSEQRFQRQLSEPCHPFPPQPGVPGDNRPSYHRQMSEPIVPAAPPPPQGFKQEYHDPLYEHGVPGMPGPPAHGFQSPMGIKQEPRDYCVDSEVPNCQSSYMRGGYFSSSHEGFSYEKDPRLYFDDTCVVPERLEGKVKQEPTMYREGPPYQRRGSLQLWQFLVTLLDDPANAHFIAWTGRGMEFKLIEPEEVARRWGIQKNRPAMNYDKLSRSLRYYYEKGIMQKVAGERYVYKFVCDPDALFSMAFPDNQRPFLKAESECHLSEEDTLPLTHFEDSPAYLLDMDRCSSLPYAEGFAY
Chain of ELF4 (Q99607 whole entry): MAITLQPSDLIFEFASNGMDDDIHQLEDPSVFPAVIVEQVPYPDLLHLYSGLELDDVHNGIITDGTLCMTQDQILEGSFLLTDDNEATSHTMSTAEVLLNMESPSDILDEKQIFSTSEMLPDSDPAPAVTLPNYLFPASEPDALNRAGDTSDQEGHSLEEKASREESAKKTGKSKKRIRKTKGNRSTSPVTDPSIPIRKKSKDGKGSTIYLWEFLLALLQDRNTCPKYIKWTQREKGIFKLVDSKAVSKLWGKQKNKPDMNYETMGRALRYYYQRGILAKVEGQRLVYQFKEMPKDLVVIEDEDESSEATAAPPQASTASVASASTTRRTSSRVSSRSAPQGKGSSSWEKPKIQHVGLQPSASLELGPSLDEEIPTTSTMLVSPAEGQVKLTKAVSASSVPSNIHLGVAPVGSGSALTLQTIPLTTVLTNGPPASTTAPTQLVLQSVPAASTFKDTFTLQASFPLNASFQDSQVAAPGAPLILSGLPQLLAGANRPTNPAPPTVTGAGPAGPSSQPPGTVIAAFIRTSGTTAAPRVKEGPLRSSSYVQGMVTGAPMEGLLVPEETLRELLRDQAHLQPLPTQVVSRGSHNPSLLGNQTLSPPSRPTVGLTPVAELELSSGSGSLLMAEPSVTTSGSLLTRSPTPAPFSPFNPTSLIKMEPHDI
Chain of HSF1 (Q00613 whole entry): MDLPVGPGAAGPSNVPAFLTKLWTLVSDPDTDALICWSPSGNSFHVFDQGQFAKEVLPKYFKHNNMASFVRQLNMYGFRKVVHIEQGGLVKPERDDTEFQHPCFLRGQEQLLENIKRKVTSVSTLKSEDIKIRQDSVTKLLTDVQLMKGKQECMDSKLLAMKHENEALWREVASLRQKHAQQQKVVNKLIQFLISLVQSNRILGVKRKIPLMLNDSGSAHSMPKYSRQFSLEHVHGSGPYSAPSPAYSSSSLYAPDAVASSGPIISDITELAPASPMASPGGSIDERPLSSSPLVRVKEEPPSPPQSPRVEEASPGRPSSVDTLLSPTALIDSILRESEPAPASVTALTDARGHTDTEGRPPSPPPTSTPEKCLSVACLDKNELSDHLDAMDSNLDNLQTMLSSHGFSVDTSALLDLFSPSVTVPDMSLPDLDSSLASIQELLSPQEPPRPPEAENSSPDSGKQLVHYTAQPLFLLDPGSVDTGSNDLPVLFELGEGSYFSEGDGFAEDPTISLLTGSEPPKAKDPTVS
Chain of CRX (O43186 whole entry): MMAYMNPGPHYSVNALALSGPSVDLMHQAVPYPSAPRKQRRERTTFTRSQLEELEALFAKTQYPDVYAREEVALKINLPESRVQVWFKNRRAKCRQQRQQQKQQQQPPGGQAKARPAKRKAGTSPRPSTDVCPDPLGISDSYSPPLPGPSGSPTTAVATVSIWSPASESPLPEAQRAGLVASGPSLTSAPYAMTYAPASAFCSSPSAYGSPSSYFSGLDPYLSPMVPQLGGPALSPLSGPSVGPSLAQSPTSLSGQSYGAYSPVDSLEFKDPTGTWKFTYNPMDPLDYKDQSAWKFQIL
Chain of ETV1 (P50549 whole entry): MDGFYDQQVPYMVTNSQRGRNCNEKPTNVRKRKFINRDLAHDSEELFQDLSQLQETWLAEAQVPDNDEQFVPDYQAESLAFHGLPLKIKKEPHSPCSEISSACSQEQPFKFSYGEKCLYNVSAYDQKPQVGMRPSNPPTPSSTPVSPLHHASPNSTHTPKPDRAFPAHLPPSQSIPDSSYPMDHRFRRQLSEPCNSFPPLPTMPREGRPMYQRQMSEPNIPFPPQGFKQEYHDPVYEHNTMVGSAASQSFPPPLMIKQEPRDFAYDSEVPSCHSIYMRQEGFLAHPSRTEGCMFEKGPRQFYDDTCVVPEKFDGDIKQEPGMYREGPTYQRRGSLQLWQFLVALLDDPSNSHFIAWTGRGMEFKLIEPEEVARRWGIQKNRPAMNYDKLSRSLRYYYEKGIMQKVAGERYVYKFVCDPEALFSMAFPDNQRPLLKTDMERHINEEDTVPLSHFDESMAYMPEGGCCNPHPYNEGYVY

For CTCCAG, the binding signal is 1.13 fold enrichment (6-mer frequency, TF over GST control) in the experiment with FEV; 1.17 fold enrichment (6-mer frequency, TF over GST control) with ETV5; 1.65 fold enrichment (6-mer frequency, TF over GST control) with HSF1; 1.16 fold enrichment (6-mer frequency, TF over GST control) with SPIC; 1.21 fold enrichment (6-mer frequency, TF over GST control) in the experiment with ELF4; 1.18 fold enrichment (6-mer frequency, TF over GST control) with ELK4. Also, the binding signal was 1.33 fold enrichment (6-mer frequency, TF over GST control) in the experiment with ETV2; 1.02 fold enrichment (6-mer frequency, TF over GST control) with ELF3; 1.1 fold enrichment (6-mer frequency, TF over GST control) with CRX; 1.16 fold enrichment (6-mer frequency, TF over GST control) with ETV1.

For the sequence ATCCGA, the binding signal was 1.29 fold enrichment (6-mer frequency, TF over GST control) with FEV; 1.2 fold enrichment (6-mer frequency, TF over GST control) with ETV5; 1.56 fold enrichment (6-mer frequency, TF over GST control) in the experiment with HSF1; 1.31 fold enrichment (6-mer frequency, TF over GST control) in the experiment with SPIC; 1.13 fold enrichment (6-mer frequency, TF over GST control) in the experiment with ELF4; 1.18 fold enrichment (6-mer frequency, TF over GST control) with ELK4. The binding signal with ETV2 is 1.24 fold enrichment (6-mer frequency, TF over GST control); with ELF3, 1.09 fold enrichment (6-mer frequency, TF over GST control); in the experiment with CRX, 2.02 fold enrichment (6-mer frequency, TF over GST control); with ETV1, 1.17 fold enrichment (6-mer frequency, TF over GST control).

Turning to ATTGCT, the binding signal was 1.22 fold enrichment (6-mer frequency, TF over GST control) in the experiment with FEV; 1.16 fold enrichment (6-mer frequency, TF over GST control) in the experiment with ETV5; 1.14 fold enrichment (6-mer frequency, TF over GST control) with HSF1; 1.32 fold enrichment (6-mer frequency, TF over GST control) in the experiment with SPIC; 1.19 fold enrichment (6-mer frequency, TF over GST control) with ELF4; 1.16 fold enrichment (6-mer frequency, TF over GST control) with ELK4. The binding signal in the experiment with ETV2 is 1.22 fold enrichment (6-mer frequency, TF over GST control); with ELF3, 1.28 fold enrichment (6-mer frequency, TF over GST control); with CRX, 1.17 fold enrichment (6-mer frequency, TF over GST control); with ETV1, 1.27 fold enrichment (6-mer frequency, TF over GST control).

For CTCACT, the binding signal with FEV was 1.63 fold enrichment (6-mer frequency, TF over GST control); in the experiment with ETV5 it was 1.4 fold enrichment (6-mer frequency, TF over GST control); in the experiment with HSF1, 1.36 fold enrichment (6-mer frequency, TF over GST control); with SPIC it was 1.57 fold enrichment (6-mer frequency, TF over GST control); with ELF4 it was 1.53 fold enrichment (6-mer frequency, TF over GST control); in the experiment with ELK4 it was 1.38 fold enrichment (6-mer frequency, TF over GST control). The binding signal with ETV2 was 1.51 fold enrichment (6-mer frequency, TF over GST control); with ELF3, 1.63 fold enrichment (6-mer frequency, TF over GST control); with CRX it was 1.27 fold enrichment (6-mer frequency, TF over GST control); in the experiment with ETV1, 1.49 fold enrichment (6-mer frequency, TF over GST control).

Regarding ATTACT, the binding signal in the experiment with FEV is 1.27 fold enrichment (6-mer frequency, TF over GST control); with ETV5 it was 1.23 fold enrichment (6-mer frequency, TF over GST control); with HSF1, 1.66 fold enrichment (6-mer frequency, TF over GST control); in the experiment with SPIC it was 1.38 fold enrichment (6-mer frequency, TF over GST control); with ELF4 it was 1.19 fold enrichment (6-mer frequency, TF over GST control); with ELK4 it was 1.39 fold enrichment (6-mer frequency, TF over GST control). Besides, the binding signal was 1.48 fold enrichment (6-mer frequency, TF over GST control) with ETV2; 1.39 fold enrichment (6-mer frequency, TF over GST control) in the experiment with ELF3; 2.22 fold enrichment (6-mer frequency, TF over GST control) with CRX; 1.35 fold enrichment (6-mer frequency, TF over GST control) with ETV1.

As to ACCTTC, the binding signal is 1.97 fold enrichment (6-mer frequency, TF over GST control) with FEV; 1.96 fold enrichment (6-mer frequency, TF over GST control) in the experiment with ETV5; 2.87 fold enrichment (6-mer frequency, TF over GST control) with HSF1; 1.66 fold enrichment (6-mer frequency, TF over GST control) in the experiment with SPIC; 2.06 fold enrichment (6-mer frequency, TF over GST control) with ELF4; 2.06 fold enrichment (6-mer frequency, TF over GST control) with ELK4. The binding signal with ETV2 was 1.71 fold enrichment (6-mer frequency, TF over GST control); with ELF3, 1.95 fold enrichment (6-mer frequency, TF over GST control); with CRX it was 1.88 fold enrichment (6-mer frequency, TF over GST control); in the experiment with ETV1, 1.98 fold enrichment (6-mer frequency, TF over GST control).

Take TATTTC: the binding signal with FEV is 2.32 fold enrichment (6-mer frequency, TF over GST control); with ETV5, 2.13 fold enrichment (6-mer frequency, TF over GST control); with HSF1, 1.69 fold enrichment (6-mer frequency, TF over GST control); in the experiment with SPIC, 2.38 fold enrichment (6-mer frequency, TF over GST control); in the experiment with ELF4, 2.01 fold enrichment (6-mer frequency, TF over GST control); with ELK4 it was 2.24 fold enrichment (6-mer frequency, TF over GST control). Besides, the binding signal with ETV2 is 2.11 fold enrichment (6-mer frequency, TF over GST control); with ELF3 it was 2.09 fold enrichment (6-mer frequency, TF over GST control); with CRX, 1.64 fold enrichment (6-mer frequency, TF over GST control); in the experiment with ETV1, 2.14 fold enrichment (6-mer frequency, TF over GST control).

With GTGGCT, the binding signal is 1.19 fold enrichment (6-mer frequency, TF over GST control) with FEV; 1.13 fold enrichment (6-mer frequency, TF over GST control) in the experiment with ETV5; 1.05 fold enrichment (6-mer frequency, TF over GST control) in the experiment with HSF1; 1.23 fold enrichment (6-mer frequency, TF over GST control) in the experiment with SPIC; 1.1 fold enrichment (6-mer frequency, TF over GST control) with ELF4; 1.31 fold enrichment (6-mer frequency, TF over GST control) in the experiment with ELK4. Moreover, the binding signal in the experiment with ETV2 is 1.17 fold enrichment (6-mer frequency, TF over GST control); with ELF3 it was 1.26 fold enrichment (6-mer frequency, TF over GST control); with CRX, 1.18 fold enrichment (6-mer frequency, TF over GST control); with ETV1, 1.19 fold enrichment (6-mer frequency, TF over GST control).
